# A selection: hits, their analogues and other compounds. The true share with any hit is near 1.7%.
# ABCB6 inh MLPCN – human ABCB6 transporter inhibition; fluorescence ratio to DMSO, % at 10 µM; K562-ABCB6 porphyrin accumulation, flow cytometry, 1 h; stronger effect = lower value; AID 602162; 360,000 compounds, 0.19% hits;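 active means fluorescence ratio to DMSO below 75%, the collection mean minus 3 SD; inconclusive means too few cells collected in the well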;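 further: signal is porphyrin accumulated inside mitochondria; 100% equals median channel fluorescence of DMSO control wells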
# TLR9-MyD88 inh – TLR9-MyD88 interaction inhibition; Q9NR96+Q99836; CHO BLA complementation TLR9-MyD88, CCF4 FRET ratio; inhibition, % at 4.98 µM; 340,000 compounds, 0.21% hits; AID 504734;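 active means inhibition above the mean over all tested compounds plus 3 SD, cut at about 21% in these data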;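 further: 0% = DMSO only wells and 100% = clavulanate BLA inhibitor control wells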
# Myeloid diff MLP – compounds promoting myeloid differentiation. calls only at 10 µM. ER-HoxA9 myeloid progenitors, lysozyme-GFP differentiation, flow cytometry. 360,000 compounds, 1% hits;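 active means normalized GFP-positive differentiation at or above the plate's own cutoff, the solvent-only control mean plus 3 SD; inconclusive means no clear call, values can overlap the other calls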;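 further: cells exposed to compound for four days before flow analysis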
# TLR4-MyD88 BLA – blocks binding of human TLR4 to MyD88 | O00206+Q99836 | HeLa CL3-4 TLR4/MyD88 BLA complementation, FRET ratio | inhibition, % at 8.4 µM | 200,000 compounds, 0.18% hits | AID 861; in the data active means inhibition above about 25%;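 further: 0% = vehicle and 100% = reference inhibitor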
# NOD2 RIPK2 PPI – inhibitors of human NOD2-RIPK2 interaction. 360,000 compounds, 0.38% hits. AID 624267. CHO BLA complementation NOD2-RIPK2, CCF4 ratio. O43353. inhibition, % at 4.98 µM; in the data active means inhibition above about 21%;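 further: 0% = vehicle only and 100% = reference blocker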
# TLR9-MyD88 conf – TLR9-MyD88 interaction inhibition, confirmation; AID 540250; 680 compounds, 51% hits; inhibition, % at 4.98 µM; CHO TLR9/MyD88 BLA complementation, CCF4 FRET ratio; shares compounds with TLR9-MyD88 inh;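 active means mean inhibition across three repeats above about 21% taken from the earlier screen, limit read from the data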;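 further: blue over green emission ratio reports constitutive TLR9 MyD88 association via BLA complementation; 0% = DMSO vehicle wells and 100% = clavulanate BLA inhibitor wells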
# Target sequence (Q9NR96 whole entry, looked up): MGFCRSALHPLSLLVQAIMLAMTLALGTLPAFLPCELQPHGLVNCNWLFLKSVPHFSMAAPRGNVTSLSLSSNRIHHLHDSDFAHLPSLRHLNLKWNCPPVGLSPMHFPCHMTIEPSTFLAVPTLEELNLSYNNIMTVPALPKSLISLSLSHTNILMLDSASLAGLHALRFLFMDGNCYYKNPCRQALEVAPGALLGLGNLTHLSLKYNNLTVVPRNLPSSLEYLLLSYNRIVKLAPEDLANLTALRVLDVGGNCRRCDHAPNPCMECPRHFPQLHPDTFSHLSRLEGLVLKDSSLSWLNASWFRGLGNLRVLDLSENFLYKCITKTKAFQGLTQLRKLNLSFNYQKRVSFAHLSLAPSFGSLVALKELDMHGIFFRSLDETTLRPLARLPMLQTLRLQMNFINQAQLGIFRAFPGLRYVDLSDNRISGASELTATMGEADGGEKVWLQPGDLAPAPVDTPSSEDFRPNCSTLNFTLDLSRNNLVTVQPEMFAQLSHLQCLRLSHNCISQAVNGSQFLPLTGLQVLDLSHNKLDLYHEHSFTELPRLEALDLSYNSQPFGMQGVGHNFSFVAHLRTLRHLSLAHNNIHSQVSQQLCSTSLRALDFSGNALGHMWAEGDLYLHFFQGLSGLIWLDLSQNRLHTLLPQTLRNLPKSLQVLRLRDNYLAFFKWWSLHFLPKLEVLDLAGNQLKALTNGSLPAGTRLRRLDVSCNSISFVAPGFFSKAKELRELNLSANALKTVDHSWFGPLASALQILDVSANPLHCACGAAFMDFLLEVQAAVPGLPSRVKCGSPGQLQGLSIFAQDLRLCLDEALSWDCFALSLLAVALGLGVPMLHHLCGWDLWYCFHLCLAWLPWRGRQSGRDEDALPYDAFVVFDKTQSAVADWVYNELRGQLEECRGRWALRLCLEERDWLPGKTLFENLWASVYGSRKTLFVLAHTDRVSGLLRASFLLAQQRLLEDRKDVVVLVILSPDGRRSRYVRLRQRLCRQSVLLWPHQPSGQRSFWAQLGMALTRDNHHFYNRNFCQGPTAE
# BLA counter – beta-lactamase reporter inhibition, counter-screen artifact; inhibition, % at 4.98 µM; shares compounds with TLR9-MyD88 inh; CHO-BLA cells, CCF4 FRET ratio, BLA reporter; 680 compounds, 7% hits; AID 540251;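 active means mean inhibition above a 50% cutoff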;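 further: counterscreen of TLR9-MyD88 hits on CMV-driven BLA in CHO-K1 cells; 0% = DMSO alone and 100% = clavulanate blocking BLA; higher means less blue over green ratio so more BLA blockade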
# TLR9 CHO tox – CHO cell toxicity counter-screen for TLR9-MyD88 inhibitors. shares compounds with TLR9-MyD88 inh. TLR9-MyD88 CHO cells cytotoxicity, luminescence. inhibition, % at 4.98 µM. 680 compounds, 39% hits; in the data active means inhibition above about 11%
# * = called active by the depositor; i = inactive; ? = inconclusive; nt = no result shown; + = active, no number.
SMILES,ABCB6 inh MLPCN,TLR9-MyD88 inh,Myeloid diff MLP,TLR4-MyD88 BLA,NOD2 RIPK2 PPI,TLR9-MyD88 conf,BLA counter,TLR9 CHO tox
Cc1ccc(-n2nc3c(c2NC(=O)c2c(F)cccc2Cl)CS(=O)(=O)C3)cc1C,100,22*,i,nt,21,11,16,4
CC(=NNc1nc2ccccc2s1)c1ncccn1,106,20,?,nt,9,nt,nt,nt
N#Cc1ccc(-c2ccco2)nc1SCC(=O)c1ccc(Cl)cc1,205,28*,+,30*,15,25*,25,8
COc1ccc(C2=CC(c3ccc(C)cc3)n3nnnc3N2)cc1 (centres undefined),97,26*,i,8,27*,5,7,-2
Cc1ccc(-c2cc(NC(=O)c3ccccc3)on2)cc1,83,24*,i,nt,-6,2,0,-2
O=C(CSc1nnnn1-c1ccccc1)NCC1(N2CCCCC2)CCCCC1,99,10,i,nt,4,nt,nt,nt
CCN(CC(=O)NCc1ccc(Cl)cc1)C(=O)CCC(=O)c1ccc(C)cc1,95,0,i,nt,0,nt,nt,nt
O=Nc1onc(-c2ccc([N+](=O)[O-])cc2)c1NO,110,36*,i,7,2,4,2,0
COc1ccc2oc(=O)c(-c3nnc(N)s3)cc2c1,101,21*,i,4,17,8,11,-3
O=C(c1ccc([N+](=O)[O-])cc1)N(Cc1ccccc1)c1ccccn1,92,-6,i,-3,0,nt,nt,nt
CC(CCl)n1c(=O)c2ccccc2n1C(=O)c1ccccc1 (centres undefined),123,nt,i,nt,-13,nt,nt,nt
Cc1ccc(N2C(=O)Cc3ccccc3C2=O)cc1,98,22*,i,nt,-4,42*,40,0
Cc1ccc(/C=C2/NC(=O)N(Cc3ccc(Br)cc3)C2=O)o1,102,22*,i,-4,12,2,2,13*
COc1cc(S(=O)(=O)NCc2ccc3c(c2)OCO3)c(OC)cc1C,101,-10,i,nt,2,nt,nt,nt
Cc1ccc(Cn2cccc2/C=C2/C(=N)N3C=CSC3=NC2=O)cc1,94,30*,i,1,-7,6,11,16*
O=C(Nc1ccc(-c2nc3cc(Cl)ccc3c(=O)o2)cc1)c1ccco1,99,6,i,10,1,nt,nt,nt
O=C1OCCN1C(=O)[C@H]1[C@H](c2ccc(Cl)cc2)C(c2ccccc2)=NN1c1ccccc1,103,-3,i,nt,2,nt,nt,nt
C=CCNc1nc2cc(-c3ccccc3OC)sc2c(=O)n1C,96,nt,i,nt,-8,nt,nt,nt
COc1ccc(C2C=C(c3ccccc3)Nc3nnnn32)cc1 (centres undefined),92,24*,i,1,-2,4,1,-1
C=CC(=O)Nc1cccc(Oc2cc(Cl)nc3[nH]ccc23)c1,97,11,i,nt,4,nt,nt,nt
O=C1N/C(=N\S(=O)(=O)c2ccccc2)S/C1=C\c1cc([N+](=O)[O-])ccc1O,115,25*,i,nt,11,9,13,0
N#Cc1cccc(NC(=O)COC(=O)CCc2nc3ccccc3c(=O)[nH]2)c1,102,21*,i,-12,-6,-1,0,-2
O=C(OCn1ncc(Cl)c(Cl)c1=O)c1ccccc1Cl,105,31*,?,16,54*,28*,23,99*
CCOC(=O)CS(=O)(=O)c1nc(-c2ccc(F)cc2)cc(C(F)(F)F)n1,84,42*,i,7,69*,37*,14,99*
Cc1cc(C)c2nc(NNC(=O)c3cc(-c4cccs4)nc4ccccc34)sc2c1,101,25*,i,7,15,1,4,-2
SMILES,ABCB6 inh MLPCN,TLR9-MyD88 inh,Myeloid diff MLP,TLR4-MyD88 BLA,NOD2 RIPK2 PPI,TLR9-MyD88 conf,BLA counter,TLR9 CHO tox
CCc1ccc(/C=C2/C(=O)N(c3ccccc3)C(=S)N2CC(=O)OC)s1,103,29*,i,5,3,10,33,2
CCCc1ccc(/C=C2\C(=O)c3ccccc3C(O)=C2C(=O)OCC)cc1,nt,nt,nt,12,nt,nt,nt,nt
COc1ccc(CNC(=O)c2cc(-c3ccc(OC)c(OC)c3)on2)cc1,93,23*,i,-5,-4,1,0,-4
Cc1nc(C)n(CC(C)C(=O)N2CCN(S(=O)(=O)c3ccccc3)CC2)n1 (centres undefined),103,-7,i,nt,-7,nt,nt,nt
CCOc1ccccc1N1CCN(C(=S)Nc2ccc(S(=O)(=O)Nc3ncccn3)cc2)CC1,101,0,i,nt,1,nt,nt,nt
O=C(N/N=C\c1c(O)ccc2ccccc12)c1ccc(O)cc1,97,-1,?,nt,0,nt,nt,nt
O=C(NCC1CCCO1)c1cccc2c1C(=O)c1ccc(N3CCC(Cc4ccccc4)CC3)cc1S2(=O)=O (centres undefined),115,32*,i,nt,51*,23*,25,10
COc1ccc(OC)c(/C=C/c2nc3ccccc3[nH]c2=O)c1,95,28*,i,nt,14,30*,32,0
COc1cc(/C=C/C(=O)c2ccc3c(c2)OCO3)cc(Cl)c1O,97,22*,i,nt,11,16,20,3
CCOC(=O)c1c(C)nc2sc(C(=O)Nc3ccccc3)c(N)c2c1-c1ccc(OC)cc1,98,31*,+,19,14,19,19,15*
CC(C)c1ccc2c(c1)C1Cc3ccccc3C1N2 (centres undefined),113,6,i,4,4,nt,nt,nt
N#CC1C(=O)NC(=O)C(C#N)C12CCCCC2 (centres undefined),90,nt,i,nt,-7,nt,nt,nt
Cc1ccc(S(=O)(=O)Nc2cccc3ncccc23)s1,93,44*,?,19,55*,20,8,101*
N#Cc1ccccc1S(=O)(=O)N1CCN(C(=O)Cc2coc3cc(O)ccc23)CC1,105,-1,i,nt,2,nt,nt,nt
CC1(C(=O)NS(=O)(=O)c2ccccc2Cl)CCN1C(=O)CCc1ccc(Cl)cc1Cl (centres undefined),97,nt,i,nt,-10,nt,nt,nt
COc1ccc(C2CC(c3ccncc3)=NN2c2ccc(S(N)(=O)=O)cc2)cc1 (centres undefined),135,19,+,nt,37*,12,19,16*
Cc1ccc(-n2nnnc2SCC(=O)Nc2sccc2C#N)cc1,92,7,i,-1,-3,nt,nt,nt
CCCC(=O)Nc1ccc2c(c1)nc(CCN1CCN(c3ccccn3)CC1)n2C,92,27*,i,nt,-5,2,3,3
